The panel holds about 83,000 compounds, 20% with a hit somewhere; the sample as a whole holds those more often.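 Percent growth is the endpoint: 0 to 100 indicates growth inhibition (40 means 60% inhibition), 0 means no net growth, and negative values indicate cell death.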 The source made the active and inactive calls. The calls were made as follows: active = growth percent below 10; inactive = the rest.
Columns and labels:
Test in all cases: NCI-60 one-dose screen, 48 h (100 = growth as untreated, 0 = no growth, -100 = all killed)
NCI-H23 lung = settings: 10 µM unless noted
NCI-H226 lung = settings: 10 µM unless noted
NCI-H322M lung = settings: 10 µM unless noted
NCI-H460 lung = settings: 10 µM unless noted
HOP-92 NSCLC = settings: 10 µM
NCI-H522 lung = settings: 10 µM
A549/ATCC NSCLC = settings: 10 µM unless noted
786-0 renal = settings: 10 µM unless noted
COLO 205 colon = settings: 10 µM unless noted
DU-145 prostate = settings: 10 µM unless noted
K-562 leukemia = settings: 10 µM unless noted
MALME-3M melanoma = settings: 10 µM unless noted
MDA-MB-231 breast = settings: 10 µM unless noted
RXF 393 renal = settings: 10 µM unless noted
SF-268 CNS = settings: 10 µM unless noted
SF-295 CNS = settings: 10 µM unless noted
SF-539 CNS = settings: 10 µM unless noted
UACC-257 melanoma = settings: 10 µM unless noted
M14 melanoma = settings: 10 µM unless noted

Measured: growth

CC(=O)OCC1O[C@@H](OC(C)=O)[C@@H](NC(=O)NS(=O)(=O)c2ccccc2)C(OC(C)=O)[C@@H]1OC(C)=O (some centres undefined)
inactive: NCI-H23 lung 113% | NCI-H226 lung 99.7% | NCI-H322M lung 98.7% | NCI-H460 lung 117% | HOP-92 NSCLC 97.9% | NCI-H522 lung 96% | A549/ATCC NSCLC 106% | 786-0 renal 98.3% | COLO 205 colon 120% | DU-145 prostate 108% | K-562 leukemia 94.6% | MALME-3M melanoma 103% | MDA-MB-231 breast 105% | RXF 393 renal 108% | SF-268 CNS 100% | SF-295 CNS 94.4% | SF-539 CNS 97.2% | UACC-257 melanoma 118% | M14 melanoma 108%

CCOC(=O)c1cc(-c2ccc(OC)cc2)[nH]c1NNC(=O)CCOC
inactive: NCI-H23 lung 114% | NCI-H226 lung 105% | NCI-H322M lung 118% | NCI-H460 lung 119% | HOP-92 NSCLC 73.1% | NCI-H522 lung 98% | A549/ATCC NSCLC 99.9% | 786-0 renal 84.3% | COLO 205 colon 109% | DU-145 prostate 108% | K-562 leukemia 99.8% | MALME-3M melanoma 98.4% | MDA-MB-231 breast 95% | RXF 393 renal 104% | SF-268 CNS 121% | SF-295 CNS 95.3% | SF-539 CNS 106% | UACC-257 melanoma 105%

COc1cc(NC(C)CCCN)c2nc(C)ccc2c1OC (centres undefined)
inactive: NCI-H23 lung 90.9% | NCI-H226 lung 102% | NCI-H322M lung 96.9% | NCI-H460 lung 109% | HOP-92 NSCLC 55.5% | NCI-H522 lung 101% | A549/ATCC NSCLC 147% | 786-0 renal 98.3% | COLO 205 colon 60.5% | DU-145 prostate 87.2% | K-562 leukemia 78.9% | MALME-3M melanoma 69.9% | MDA-MB-231 breast 75.6% | RXF 393 renal 186% | SF-268 CNS 109% | SF-295 CNS 118% | SF-539 CNS 93.6% | UACC-257 melanoma 124%

COCC(=O)NNc1[nH]c(-c2ccc(OC)cc2)cc1C#N
inactive: NCI-H23 lung 100% | NCI-H226 lung 106% | NCI-H322M lung 33.4% | NCI-H460 lung 117% | HOP-92 NSCLC 95.4% | NCI-H522 lung 104% | A549/ATCC NSCLC 112% | 786-0 renal 95.3% | COLO 205 colon 115% | DU-145 prostate 111% | K-562 leukemia 96.9% | MALME-3M melanoma 112% | MDA-MB-231 breast 102% | RXF 393 renal 114% | SF-268 CNS 119% | SF-295 CNS 96% | SF-539 CNS 96.2% | UACC-257 melanoma 109%

CCCCCCCCCCCCCCCC[n+]1cccc(C#N)c1
active: K-562 leukemia 6.02%
inactive: NCI-H23 lung 76.8% | NCI-H226 lung 80.2% | NCI-H322M lung 82.8% | NCI-H460 lung 71.6% | HOP-92 NSCLC 48.7% | NCI-H522 lung 54.7% | A549/ATCC NSCLC 87.7% | 786-0 renal 70.3% | COLO 205 colon 31.9% | DU-145 prostate 68.2% | MALME-3M melanoma 92% | MDA-MB-231 breast 69.7% | RXF 393 renal 17.4% | SF-268 CNS 53.3% | SF-295 CNS 91.5% | SF-539 CNS 25.5% | UACC-257 melanoma 103% | M14 melanoma 62%

Oc1ccccc1/C=N/N=C/c1c(O)ccc2ccccc12
inactive: NCI-H23 lung 82% | NCI-H226 lung 90.8% | NCI-H322M lung 107% | NCI-H460 lung 88% | HOP-92 NSCLC 66.9% | NCI-H522 lung 84% | A549/ATCC NSCLC 95.6% | 786-0 renal 107% | COLO 205 colon 104% | DU-145 prostate 96.9% | K-562 leukemia 78.5% | MALME-3M melanoma 91.3% | MDA-MB-231 breast 69.9% | RXF 393 renal 109% | SF-268 CNS 92.5% | SF-295 CNS 98.1% | SF-539 CNS 96.9% | UACC-257 melanoma 98.2% | M14 melanoma 80%

c1cc(C2CCCCC2)ccc1OCCCCCCN1CCNCC1
active: NCI-H460 lung -7.36% | HOP-92 NSCLC 6.55% | COLO 205 colon -52.2% | K-562 leukemia -42.1%
inactive: NCI-H23 lung 42.3% | NCI-H226 lung 81.9% | NCI-H322M lung 82% | NCI-H522 lung 77.7% | A549/ATCC NSCLC 36.5% | 786-0 renal 58.3% | DU-145 prostate 17.9% | MALME-3M melanoma 52.7% | MDA-MB-231 breast 33.4% | RXF 393 renal 32% | SF-268 CNS 54.5% | SF-295 CNS 73.1% | SF-539 CNS 32.4% | UACC-257 melanoma 73.1% | M14 melanoma 40.3%

CCC1(CC)C(OC)NC(Br)=C(C#N)C1(C#N)C(N)=O (centres undefined)
inactive: NCI-H23 lung 99.1% | NCI-H226 lung 114% | NCI-H322M lung 118% | NCI-H460 lung 115% | HOP-92 NSCLC 77.3% | NCI-H522 lung 98% | A549/ATCC NSCLC 114% | 786-0 renal 94.3% | COLO 205 colon 126% | DU-145 prostate 97.5% | K-562 leukemia 91.5% | MALME-3M melanoma 137% | MDA-MB-231 breast 102% | SF-268 CNS 131% | SF-295 CNS 122% | SF-539 CNS 93.9% | UACC-257 melanoma 103%
active: RXF 393 renal -5.04% | M14 melanoma -100%

— PubChem BioAssay (NCI)
